Target: Interleukin-8 (IL8, CXCL8), C-terminal His-tagged (Homo sapiens, UniProt P10145 SEQ:1-72)
Assay: competition; competition TR-FRET; L1 deleted, described as complete loss
Details: tags: C-terminal 6xHis (Sino Biological); ssRNA; 2'-F G, 2'-OMe A/C/U, 5' C6NH2, 3' idT
Description: To better understand the sequence requirements and to confirm the stem structures of members of the Aptamer 3 family as determined from sequence covariation analysis from both the primary and secondary (degenerate) selections, a series of variants which included mutations and deletions to the predicted stems were synthesized and screened (Table 24). Activity of each of these variants were tested using a time resolved competition TR-FRET assay in which the labeled parent Aptamer 3 was competed with increasing concentrations of unlabeled variants for binding to IL8 (FIG. 14). Briefly, 2-fold dilutions of thermally equilibrated aptamers were made in TR-FRET Buffer (50 mM MOPS, pH 7.4, 125 mM NaCl, 5 mM KCl, 50 μM CHAPS, 0.1 mg/mL BSA, 1 mM CaCl₂, and 1 mM MgCl₂). 5 μL of aptamer or control solution was added to 5 μl mix of 10 nM C-terminal His-tagged-IL8, 60 nM ALEXA FLUOR® 647-labeled Aptamer, and 5 nM anti-His-Eu (Perkin Elmer) in a black wall low volume 384 well plate (Greiner). […] The plate was read on a Biotek CYTATION™ 5 plate reader. […]
To confirm the importance of this residue, molecules were made and tested in which either loop L1 was deleted entirely (Aptamer 40) or was mutated to 5′-U-3′(Aptamer 41). In both cases, there was a complete loss of activity (>10-fold) as determined by competition TR-FRET assay (Table 25 and FIG. 15).

| Sequence | binding signal |
| --- | --- |
| GAUGCGGUAGAUUACGGGUAGAGUGACCGCAUC | > 10 fold worse than Aptamer 3 |
